{
  "source": "the supplement of paper PMC12350171",
  "note": "Structures can show the parent of a compound that is named as a salt. Values without a mark were called inactive.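 The calls were made as follows: active = AUC significantly below DMSO controls by Student t-fit with adjusted P under 0.01; inactive = not significantly reduced.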",
  "data": [
    {"test_system": "Haemophilus parainfluenzae", "assay": "growth AUC normalised to DMSO control (fraction of control); higher = less growth inhibition, active = hit call of the paper", "conditions": "20 µM", "in_short": "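Three biological replicates were carried out, with OD578 read hourly for 24 h. Before inoculation at a starting OD578 of 0.01, pathogens were passaged anaerobically twice; plates were pre-reduced mGAM containing 20 μM compound and 1% DMSO, sealed with breathable membranes, and the Haemophilus parainfluenzae medium carried added hemin and NAD. Area under each growth curve was calculated by the trapezoidal rule up to the exponential-to-stationary transition and normalised to DMSO controls on the same plate.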", "values": [
      {"smiles": "Cc1cccc(C)c1NC(=O)C1CCCCN1C", "note": "(stereo not given) [Mepivacaine hydrochloride]", "growth AUC normalised to DMSO control": 1.07},
      {"smiles": "COCCCOc1ccnc(C[S+]([O-])c2nc3ccccc3[nH]2)c1C", "note": "(stereo not given) [Rabeprazole sodium salt]", "growth AUC normalised to DMSO control": 0.985},
      {"smiles": "O=C(CCCN1CC=C(n2c(=O)[nH]c3ccccc32)CC1)c1ccc(F)cc1", "note": "[Droperidol]", "growth AUC normalised to DMSO control": 0.995},
      {"smiles": "O=c1[nH]cnc2c1ncn2[C@H]1CC[C@@H](CO)O1", "note": "[Didanosine]", "growth AUC normalised to DMSO control": 1.03},
      {"smiles": "CCN(CC)CCCC(C)Nc1c2ccc(Cl)cc2nc2ccc(OC)cc12", "note": "(stereo not given) [Quinacrine dihydrochloride hydrate]", "growth AUC normalised to DMSO control": 0.879},
      {"smiles": "CN(C)CCN(Cc1cccs1)c1ccccn1", "note": "[Methapyrilene hydrochloride]", "growth AUC normalised to DMSO control": 0.983},
      {"smiles": "CN[C@@H]1[C@H](O)[C@H](NC)[C@H]2O[C@@]3(O)C(=O)C[C@@H](C)O[C@H]3O[C@@H]2[C@H]1O", "note": "[Spectinomycin dihydrochloride]", "growth AUC normalised to DMSO control": "0.117 (active)"},
      {"smiles": "CCC1(c2ccccc2)NC(=O)N(C)C1=O", "note": "(stereo not given) [Mephenytoin]", "growth AUC normalised to DMSO control": 1.04},
      {"smiles": "CC(=O)O[C@@]12CO[C@@H]1C[C@H](O)[C@@]1(C)C(=O)[C@H](O)C3=C(C)[C@@H](OC(=O)[C@H](O)[C@@H](NC(=O)OC(C)(C)C)c4ccccc4)C[C@@](O)([C@@H](OC(=O)c4ccccc4)[C@H]21)C3(C)C", "note": "[Docetaxel]", "growth AUC normalised to DMSO control": 1.05},
      {"smiles": "O=C(c1ccc(F)cc1)C1CCN(CCn2c(=O)[nH]c3ccccc3c2=O)CC1", "note": "[Ketanserin tartrate hydrate]", "growth AUC normalised to DMSO control": 0.928}
    ]}
  ]
}
